From PubChem BioAssay AID686978 (National Center for Advancing Translational Sciences (NCATS), 2013)
The campaign covered roughly 420,000 compounds. About 64,000 (15%) were called active. Another 27% or so got no clear call; they are omitted. A selection follows. Unmarked numbers belong to inactive results. Calls follow the shape of the dose curve; as a rule, active = well fitted inhibition curve with a large enough effect; inconclusive = small, poorly fitted or top-dose-only effect; inactive = flat fitted curve, though single readings scatter.

Experiment: qHTS for Inhibitors of human tyrosyl-DNA phosphodiesterase 1 (TDP1): qHTS in cells in absence of CPT; also: nearly all actives have a fitted effect of over 55% in size
Conditions: DT40 Tdp1-/- hTDP1 cells, no CPT, ATP luminescence, 48 h; activity change, negative = growth inhibition: at 46.2 µM (top of the series)
Procedure, shortened: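 Growth of hTDP1-complemented DT40 Tdp1-knockout cells is measured by ATP luminescence after at least 48 hr compound exposure at 37 °C, with DMSO substituting for the 20 nM CPT used in the parallel screen.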
% is scaled to controls: 0 for no effect and ±100 for the full control effect; potency is read from the fitted curve at half-maximal effect.

Row | SMILES | activity change, negative = growth inhibition | Potency
1 | COc1cc(/C=C2/C(=O)NN(c3ccc(F)cc3)C2=O)cc([N+](=O)[O-])c1O | -2.19% | 
2 | COc1ccccc1NC(=O)C1=C(C)NC2=C(C(=O)CCC2)C1c1ccc(C)o1 (stereo not given) | -2.13% | 
3 | CCc1cc(=O)oc2cc(C)cc(OC(C)C(=O)O)c12 (stereo not given) | 6.97% | 
4 | CCCc1nc(-c2ccccc2O)n(-c2ccccc2)n1 | -28.1% | 
5 | CN1CCN(NC(=O)c2ccc(S(=O)(=O)N3CCCCCC3)cc2)CC1 | -18.3% | 
6 | COCCN(C(=O)COC(=O)Cc1cccc(OC)c1)c1c(N)n(Cc2ccccc2)c(=O)[nH]c1=O | 16.1% | 
7 | CC(=O)c1ccc(NC(=O)C2CC(=O)Nc3nc4ccccc4n32)cc1 (stereo not given) | -8.52% | 
8 | C[C@@H]1O[C@@H](OC[C@H]2O[C@@H](Oc3c(-c4cccc(O)c4O)oc4cc(O)cc(O)c4c3=O)[C@H](O)[C@@H](O)[C@@H]2O)[C@H](O)[C@H](O)[C@H]1O | -5.29% | 
9 | Cc1cccc(NS(=O)(=O)c2ccc(C)c(C(N)=O)c2)c1 |  | 9.2 µM (active)
10 | COCCNC(=O)c1ccc2nc(Cc3ccc(OC)c(OC)c3)oc2c1 | 0.0783% | 
11 | CC(=O)Nc1cc(-c2ccccc2F)cn2c(-c3cccc(C(F)(F)F)c3)cnc12 |  | 0.326 µM (active)
12 | CCN(CC(=O)NCCc1ccccc1)S(=O)(=O)c1ccc(C)cc1 | -8.2% | 
13 | O=C(NCc1ccccc1)c1cc(-c2cccc(Cl)c2)on1 | -15.6% | 
14 | COc1ccc(C2C(=O)N(C3CCCCC3)CC(=O)N2Cc2ccccc2Cl)cc1OC (stereo not given) | -3.49% | 
15 | CN(C)S(=O)(=O)c1ccc(C(=O)NCCN=C2NS(=O)(=O)c3ccccc32)cc1 | 4.5% | 
16 | CC(=O)c1ccc(S(=O)(=O)NC2CC(=O)N(c3ccc4c(c3)OCCO4)C2)cc1 (stereo not given) | -14.5% | 
17 | CCOC(=O)N1CCN(C(c2ccnc3ccccc23)c2nnnn2-c2c(C)cccc2C)CC1 (stereo not given) | -23% | 
18 | Cc1cc(C)cc(C(=O)OCC(=O)NCCNC(=O)COC(=O)c2cc(C)cc(C)c2)c1 | -4.36% | 
19 | Cc1ccc(CSc2nc3ccsc3c(=O)n2CCC(C)C)cc1 |  | 23.1 µM (active)
20 | COCCN1C=C2C(=O)C(C)(OC(=O)C3CCCC3)C(=O)C=C2C=C1c1ccsc1 (stereo not given) | -8.49% | 
21 | Cc1cc(N(C)C)cc(C)[n+]1[O-] | -2.53% | 
22 | CC(CCCc1ccccc1)NC(=O)c1nn(-c2ccc(Cl)cc2)nc1CO (stereo not given) |  | 20.6 µM (active)

Row | SMILES | activity change, negative = growth inhibition | Potency
23 | COc1ccc(S(=O)(=O)Nc2ccccc2C(=O)N2CCCC2)cc1C | -15.9% | 
24 | CN(O)C(=S)c1ccccc1 |  | 0.164 µM (active)
25 | CN(Cc1c(F)cccc1Cl)S(=O)(=O)c1cccs1 | -16% | 
26 | O=C(OCc1cn([C@@H]2C[C@H](c3ccc(Cl)cc3)N(Cc3cccs3)C[C@H]2O)nn1)c1ccccc1 | -8.11% | 
27 | O=C(N/N=C/c1ccc2c(c1)OCO2)c1ccc(Cn2cc([N+](=O)[O-])cn2)o1 | -19.9% | 
28 | COc1cc(C(CC(=O)NCCC(C)C)N2Cc3ccccc3C2=O)cc(OC)c1OC (stereo not given) | -26.2% | 
29 | COCC(C)N=CC1=C(O)CC(C)(C)CC1=O (stereo not given) | -10.1% | 
30 | CCOc1ccccc1NC(=O)C1CCCN(S(=O)(=O)c2cn(C)cn2)C1 (stereo not given) | -6.57% | 
31 | COC(=O)c1ccc(COC(=O)c2cnc(Cl)c(Cl)c2)cc1 | -7.94% | 
32 | COc1ccccc1CNC(=O)CCn1c(=O)c2ccccc2n(CC(=O)Nc2cccc(Cl)c2)c1=O |  | 18.4 µM (active)
33 | COC(=O)c1ccc(-n2cnc3ccccc32)nc1 | 0.376% | 
34 | CCCSc1ncccc1C(=O)O | -17.2% | 
35 | CN(Cc1cc2cc(F)ccc2[nH]1)Cc1nc(-c2cnccn2)no1 | -4.72% | 
36 | O=C(NCCSc1ccccc1)c1ccco1 | -15% | 
37 | CCOc1ccc(S(=O)(=O)N2CCCCC2)cc1NC(=O)CN1CCCC1c1cccs1 (stereo not given) |  | 2.06 µM (active)
38 | O=C1OC(C(O)CO)C(O)=C1O (stereo not given) | -6.15% | 
39 | Cc1cc(C(=O)CC#N)c(C)n1-c1c(C)n(C)n(-c2ccccc2)c1=O | 8% | 
40 | CN(CC(=O)O)C(=O)c1ccccc1 | -4.58% | 
41 | O=C(Nc1ccc2oc(-c3ccc(O)c(Br)c3)nc2c1)c1cc2ccccc2o1 | -8.41% | 
42 | CCOC1=C2[C@H]([C@H]3C(=O)N(c4ccccc4)C(=O)[C@H]3C1)[C@@H](c1ccccc1)N(S(=O)(=O)c1ccc(C)cc1)[C@H]2c1ccccc1 | -12.7% | 
43 | O=C(O)C1=NN(c2c(F)c(F)cc(F)c2F)C(=O)CC1 | 13% | 
44 | Cc1cc(N)n2nc(-c3ccc(C(C)(C)C)cc3)cc2n1 |  | 25.9 µM (active)

Row | SMILES | activity change, negative = growth inhibition | Potency
45 | CCN(CC)C(=O)CS(=O)CC(=O)Nc1cc(OCCOC)c(Cl)cc1Cl (stereo not given) | -3.24% | 
46 | CCc1cccc(C)c1Nc1c(-c2ccc(N(C)C)cc2)nc2ncccn12 |  | 10.3 µM (active)
47 | C[C@@H]1CN(Cc2ccc3c(c2)CN(Cc2ccc(Oc4ncccn4)cc2)CCO3)C[C@H](C)O1 | -22.2% | 
48 | CC1(C(=O)NCc2ccc3c(c2)OCO3)CCN1CCc1ccccc1 (stereo not given) | -29.9% | 
49 | Cc1nn2c(=O)cc(COC(=O)CNC(=O)c3ccc(F)cc3)nc2s1 | -4.36% | 
50 | CCC(=O)/C=C1\Sc2ccccc2N1CC | -14.8% | 
51 | c1ccc2c(c1)CCc1snnc1-2 | 10.7% | 
52 | CCN(CC(=O)Nc1ccc(NC(C)=O)cc1)C(=O)C1CC(=O)N(c2ccc3c(c2)OCCO3)C1 (stereo not given) | -28.8% | 
53 | COc1ccc2[nH]c(C(=O)N3CCN(C)CC3)c(C)c2c1 | 4.91% | 
54 | Cc1c(Cl)cccc1NC(=O)C1CCCN(c2ncnc3onc(C)c23)C1 (stereo not given) |  | 6.51 µM (active)
55 | Cc1ccc2nc3c(cc(C(=O)NCCc4ccccc4)c(=N)n3CC3CCCO3)c(=O)n2c1 (stereo not given) |  | 20.6 µM (active)
56 | CCOC(=O)C1CCCN(C(=O)c2cccc(S(=O)(=O)N3CCOCC3)c2)C1 (stereo not given) | -11% | 
57 | CCOC(=O)CN(Cc1ccc(OC)c(OC)c1)S(=O)(=O)c1ccc(OC)cc1 | -19.3% | 
58 | CCOC(=O)CSc1nc2sc3c(c2c(=O)[nH]1)CC(C)(C)OC3 | -25.4% | 
59 | CN(CC(=O)NCCc1ccc(S(N)(=O)=O)cc1)CC(=O)Nc1ccc(Cl)cc1 | -18% | 
60 | O=C(OC12CC3CC(CC(C3)C1)C2)c1ccc(NCc2cc(O)ccc2O)cc1 |  | 1.64 µM (active)
61 | CCCc1nc2sc3c(c2c(=O)n1NC(=O)CCCl)CCCC3 |  | 29.1 µM (active)
62 | CCC(=O)N1CCC(C(N)=O)(N2CCCCC2)CC1 | -3.17% | 
63 | CCN(CC)C(=O)CSC1c2ccccc2C(=O)N1c1ccccc1 (stereo not given) | -17.6% | 
64 | CCOc1ccc(S(=O)(=O)Nc2nc3cc(OC)ccc3s2)cc1 | 4.1% | 
65 | O=C(NCCCN1CCOCC1)C1CCCN(S(=O)(=O)N2CCCCC2)C1 (stereo not given) | 32.6% | 
